Source: PubChem BioAssay (several laboratories)
Anthrax LF inh2: inhibitors of Bacillus anthracis lethal factor protease | P15917 | multiplex microsphere protease cleavage assay, LF | inhibition, % at 10 µM | hit rate 0.12% among 360,000 | AID 588501; also: plate controls were buffer without enzyme for full effect and enzyme alone for no effect
BoNT-A LC inh2: BoNT A light chain protease inhibition | multiplex microsphere protease substrate cleavage, flow cytometry | inhibition, % at 10 µM | hit rate 0.17% among 360,000 | AID 588499; also: plate controls were buffer without enzyme for full effect and enzyme alone for no effect
Autofluor counter: flagged as autofluorescent in microsphere protease counterscreen | compound autofluorescence counterscreen, microsphere flow cytometry; hits give high values | fluorescence intensity (test concentration not listed) | hit rate 3.1% among 360,000 | AID 624483; in the data active = fluorescence intensity above about 16000; inconclusive = no clear call, values can overlap the other calls
BoNT-F LC inh: BoNT F light chain protease inhibition. hit rate 0.22% among 360,000. Multiplex microsphere protease cleavage assay, flow cytometry. inhibition, % at 10 µM; in the data active = inhibition above about 35%, passing the limit was not always enough; inconclusive = no clear call, values can overlap the other calls; also: plate controls were buffer without enzyme for full effect and enzyme alone for no effect
TcdB GH inh: TcdB glycohydrolase inhibition; P18177; TcdB glycohydrolase enzymatic assay, plate reader; inhibition, % at 9.99 µM; hit rate 0.24% among 350,000; AID 652162; in the data active = inhibition above about 10%
The depositor's hits bear a star; ? = inconclusive; . = no result given. Many of the other results were omitted from the sample, so hits are more common in it than they were. Rule as the data show it, unless noted: active = inhibition above about 30%; inconclusive = no clear call, values can overlap the other calls; inactive = below that.

SMILES	Anthrax LF inh2	BoNT-A LC inh2	Autofluor counter	BoNT-F LC inh	TcdB GH inh
CC1CCN(CCC(=O)N2CCCc3c2c(=O)oc2ccc(O)cc32)CC1	-11.7	-4.0	10817	-19.5	.
CC(C)NC(=O)NCC[C@@H]1CC[C@@H](NC(=O)CN(C)C)[C@@H](CO)O1	.	.	.	.	-2.7
CSc1nc(C)cc(SCC(=O)Nc2ccccc2)n1	1.1	-1.2	23915*	-2.8	.
COc1ccc(NC(=O)C2CC(=O)OC2c2ccccc2)cc1 (stereo unspecified)	-0.5	4.8	2428	30.2	.
COc1ccc(CN(C)C[C@@H]2OCCCC[C@@H](C)Oc3ccc(NC(=O)CCCCCC(=O)Nc4ccccc4N)cc3C(=O)N([C@H](C)CO)C[C@@H]2C)cc1	.	.	.	.	0.6
CCN(CC)S(=O)(=O)c1ccc(NC(=O)c2ccccc2N(C)S(C)(=O)=O)cc1	-6.8	?	21922*	2.8	.
C[C@H]1CCCCO[C@H](CN(C)C(=O)Nc2ccc(F)cc2)[C@@H](C)CN([C@@H](C)CO)C(=O)c2cc(NC(=O)Nc3ccccc3)ccc2O1	.	.	.	.	0.4
O=C(Nc1ccc(Cl)cc1C(=O)NCc1cccnc1)c1ccco1	-3.9	?	23145*	1.5	.
O=C(NC(Cc1ccccc1)C(=O)O)c1ccccc1 (stereo unspecified)	-4.6	-0.1	4594	9.5	.
N#CCCN1CCN(C(=S)c2ccc(-c3ccc(Cl)cc3)o2)CC1	10.9	?	20131*	0.5	0.8
CCc1sc(N2[C@@H](C#N)[C@@H](c3ccccc3-c3ccc(F)cc3)[C@@H]2CO)nc1C	.	.	.	.	0.2
COc1ccc(NC(=O)NCc2ccccn2)cc1OC	-15.9	7.2	19081*	14.2	.
CC(C)(C)OC(=O)NCCc1nnc(SCC(=O)Nc2cccc(Cl)c2)o1	-0.7	2.9	22287*	2.7	.
Cn1c(=O)c2c(nc(N3CCOCC3)n2CCSc2ncccn2)n(C)c1=O	-4.4	-0.8	5847	-4.5	16.8*
C[C@@H]1CN([C@@H](C)CO)C(=O)c2cc(N(C)C)ccc2O[C@H]1CN(C)C(=O)Nc1ccc(C(F)(F)F)cc1	.	.	.	.	-1.2
CCOC(=O)CSc1nnc(Cc2cc(=O)[nH]c(=O)[nH]2)n1-c1cccc(OC)c1	-13.9	?	21403*	-1.2	-4.1
COc1ccc(NC(=O)N[C@H]2C=C[C@H](CC(=O)NCc3ccccn3)O[C@@H]2CO)cc1	.	.	.	.	-0.4
N#CCCN(CCC#N)C(=O)COc1ccc(Cl)cc1Cl	-7.0	3.4	18547*	1.4	.
COc1cccc(-c2nnn(CC(=O)NC3CCCC3)n2)c1OC	-5.0	-1.2	16511*	0.2	.
Cc1ccc2nc(N/N=C/c3ccccc3C#N)nc(-c3ccccc3)c2c1	-2.8	-1.8	17384*	-5.4	0.9
c1ccc(CN=C2NN=C(c3ccccc3)CS2)cc1	-2.8	0.4	3239	-3.9	-0.2
Cn1c(C(=O)N2CCN(c3cccc(C(F)(F)F)c3)CC2)cc2sccc21	-2.8	-4.3	21909*	-4.7	.
C=CCn1c(SCc2nc3ccccc3[nH]2)nnc1-c1ccccn1	-3.9	?	18300*	5.5	.
Cc1cccc(-c2ccc([C@H]3[C@@H](CO)N4CCCCN(CCC(F)(F)F)C[C@H]34)cc2)c1	.	.	.	.	0.0
CC(C)C#Cc1cnc2c(c1)C(=O)N([C@@H](C)CO)C[C@@H](C)[C@@H](CN(C)Cc1ccccc1)O2	.	.	.	.	-0.1
SMILES	Anthrax LF inh2	BoNT-A LC inh2	Autofluor counter	BoNT-F LC inh	TcdB GH inh
COc1ccc(C(CNC(=O)c2cccc(S(=O)(=O)N3CCCC3)c2)N2CCCC2)cc1 (stereo unspecified)	-3.6	-22.9	26904*	14.4	-0.5
C[C@@H]1CN([C@H](C)CO)C(=O)Cc2cc(NC(=O)Cn3cnnn3)ccc2O[C@H]1CN(C)CC1CC1	.	.	.	.	-0.9
Cc1ccc(N(CC(O)Cn2c3ccccc3c3ccccc32)S(C)(=O)=O)cc1 (stereo unspecified)	-3.6	0.5	7849	-3.7	2.1
O=C(Cc1cccnc1)N1CC(=O)N2[C@@H](CO)[C@@H](c3ccc(C#CC4CC4)cc3)[C@@H]2C1	.	.	.	.	0.4
Cc1noc(C)c1S(=O)(=O)Nc1ccc2c(c1)C(=O)N([C@H](C)CO)C[C@@H](C)[C@H](CN(C)Cc1ccc3c(c1)OCO3)OCCCC[C@@H](C)O2	.	.	.	.	0.5
C[C@@H]1CN([C@@H](C)CO)C(=O)Cc2cc(NC(=O)NC3CCCCC3)ccc2O[C@H]1CN(C)Cc1ccc(C(F)(F)F)cc1	.	.	.	.	1.1
O=C1c2cccc(NCCCNCCO)c2C(=O)c2cccc(NCCCNCCO)c21	-55.6	30.0*	2093	-102.3	-11.7
CCOc1ccc(OCCNC2CCCC2)cc1	-3.0	?	22478*	-6.3	.
C[C@@H]1CN([C@@H](C)CO)C(=O)c2cc(NC(=O)Nc3ccccc3)ccc2O[C@@H](C)CCCCO[C@@H]1CN(C)S(=O)(=O)c1ccc(Cl)cc1	.	.	.	.	1.9
C/C(=N\O)c1ccc2c3ccccc3n(C)c2c1	-4.1	?	21762*	-8.4	.
COc1ccc(Cc2nc3ccccc3n2CC(=O)N/N=C/c2ccccc2)cc1OC	-0.1	-0.1	2437	-0.9	2.3
CCOC(=O)c1sc2nc(N3CCOCC3)c3c(c2c1N)CCC3	-3.4	0.3	8707	-9.2	.
COc1ccc(NC(=O)c2ccc3nc(-c4ccccc4)c(-c4ccccc4)nc3c2)c(OC)c1	2.2	0.0	2048	-2.0	0.9
CO[C@H](CN(C)Cc1cc(F)ccc1F)[C@@H](C)CN([C@@H](C)CO)S(=O)(=O)c1ccc(F)cc1	.	.	.	.	-2.0
COc1cc(/C=C2/C(=N)N3C=CSC3=NC2=O)ccc1OCCCOc1c(C)cccc1C	-1.4	1.8	7192	-15.1	-1.6
O=C(N[C@@H]1CC[C@H](CC(=O)N2CCN(c3ccccc3)CC2)O[C@@H]1CO)c1ccccc1	.	.	.	.	0.7
COc1ccc2c(c1)O/C(=C\c1sccc1C)C2=O	1.4	11.6	2448	39.8*	.
C/C=C/c1ccc2c(c1)O[C@@H](CN(C)C(=O)COC)[C@@H](C)CN([C@H](C)CO)S2(=O)=O	.	.	.	.	-0.1
CC1=Nn2c(nnc2-c2ccco2)SC1	0.1	2.0	22078*	3.1	.
CCCNC(=O)COC(=O)c1ccc(OCC(=O)Nc2ccccc2OC)c(OC)c1	0.5	0.6	4248	10.5	.
Cc1nn(-c2ccccc2)c(N2CCCC2)c1/C=N/O	0.9	-6.1	24403*	-5.8	0.5
COc1ccc(F)cc1S(=O)(=O)NC1CCCC1	-0.4	-1.8	20620*	-1.7	.
COC(=O)c1sccc1-c1ccc(/C=N/OC(=O)c2ccccc2)o1	-2.6	5.5	20465*	5.4	.
Cc1cc(C)n(CCc2nc(-c3cccs3)cs2)n1	-1.3	0.0	2263	-16.8	.
